According to PubChem BioAssay (NCI):
This is part of a sample that, as a whole, favours compounds with a hit. Of some 79,000 tested, about 15% had one in any assay. Calls of active or inactive are those of the source. No stated cut-off is given here; in the data, active means growth inhibition above about 70%; inactive means the rest.

How the values were obtained:
[1] = NCI Yeast Anticancer Drug Screen. Data for the rad52 strain (AID 147);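 further: 0% = growth of vehicle-treated control cultures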; conditions: S. cerevisiae rad52 mutant growth inhibition, active compounds read high
Method in brief: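 Measured: yeast growth inhibition. System: strain with a defined DNA damage repair alteration. Reference: vehicle-treated control cultures.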

[2] = NCI Yeast Anticancer Drug Screen. Data for the wt1 strain (AID 149);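 further: 0% = growth of vehicle-treated wt1 cultures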; conditions: S. cerevisiae wt1 strain (SPY 50644) growth inhibition, active compounds read high
Method in brief: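 wt1 strain grown with compound or vehicle; inhibition taken from the growth difference.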

[3] = NCI Yeast Anticancer Drug Screen. Data for the rad50EPP+ strain (AID 151);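 further: 0% = growth of vehicle-treated control cultures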; conditions: S. cerevisiae rad50 mutant strain, active compounds read high
Method in brief: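 One strain with a rad50 alteration (rad50EPP+) was compound-treated, its growth then compared to that of vehicle controls.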

[4] = NCI Yeast Anticancer Drug Screen. Data for the mgt1 strain (AID 153); conditions: S. cerevisiae mgt1 mutant growth inhibition, active compounds read high
Method in brief: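 After exposure of the mgt1 yeast mutant to compound, growth was measured and reported as inhibition compared with vehicle controls.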

[5] = NCI Yeast Anticancer Drug Screen. Data for the rad50 strain (AID 155);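 further: 0% = growth of vehicle-only cultures of the same strain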; conditions: S. cerevisiae rad50 strain growth inhibition, active compounds read high
Method in brief: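 DNA repair mutant yeast, compound exposure, growth read-out; inhibition is taken relative to vehicle.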

[6] = NCI Yeast Anticancer Drug Screen. Data for the mec2-1 strain (AID 157); conditions: S. cerevisiae mec2-1 strain, active compounds read high
Method in brief: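 Test agents were screened against the mec2-1 yeast strain, with defined DNA repair or cell cycle alteration. Growth was scored as inhibition against vehicle-only controls.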

[7] = NCI Yeast Anticancer Drug Screen. Data for the rad14 strain (AID 159);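 further: 0% = growth of vehicle-treated control cultures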; conditions: S. cerevisiae rad14 strain growth inhibition, active compounds read high
Method in brief: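 DNA repair-defective yeast, compound-exposed; % growth inhibition derived by comparison with vehicle-treated controls.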

[8] = NCI Yeast Anticancer Drug Screen. Data for the sgs1 mgt1 strain (AID 161);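 further: 0% = growth of cultures given vehicle only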; conditions: S. cerevisiae sgs1 mgt1 strain, active compounds read high
Method in brief: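 Inhibition of yeast growth, normalised to vehicle-treated controls, is reported for a strain bearing genetic alterations in DNA damage repair.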

[9] = NCI Yeast Anticancer Drug Screen. Data for the CLN2oe strain (AID 163);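 further: 0% = growth of vehicle-only control cultures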; conditions: S. cerevisiae CLN2oe strain, active compounds read high
Method in brief: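 Here, growth inhibition in a cell-cycle-altered yeast strain after compound exposure was quantified against vehicle control growth.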

[10] = NCI Yeast Anticancer Drug Screen. Data for the cln2 rad14 strain (AID 165);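 further: 0% = growth equal to vehicle treated cultures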; conditions: S. cerevisiae cln2 rad14 strain, active compounds read high
Method in brief: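 Growth of compound-exposed yeast (cln2 rad14 genotype) measured and expressed as inhibition relative to vehicle.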

[11] = NCI Yeast Anticancer Drug Screen. Data for the bub3 strain (AID 167); conditions: S. cerevisiae bub3 mutant strain, active compounds read high
Method in brief: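 In this screen, a yeast mutant lacking normal mitotic checkpoint function is challenged with compound. Relative growth versus vehicle gives the inhibition value.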

[12] = NCI Yeast Anticancer Drug Screen. Data for the wt2 strain (AID 169);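 further: 0% = growth of vehicle-treated yeast cultures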; conditions: S. cerevisiae wt2 strain growth inhibition, active compounds read high
Method in brief: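 Genetically defined yeast strains from a DNA-repair/cell-cycle panel were used. Compound-exposed yeast growth was measured, and the inhibition was calculated relative to vehicle treatment.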

[13] = NCI Yeast Anticancer Drug Screen. Data for the mlh1 strain (AID 171);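 further: 0% = growth of vehicle-treated control cultures of the same strain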; conditions: S. cerevisiae mlh1 strain growth inhibition, active compounds read high
Method in brief: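 Here the genetically defined yeast mutant is grown with each compound, and the extent to which its growth falls below that of vehicle-exposed cells is reported.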

[14] = NCI Yeast Anticancer Drug Screen. Data for the sgs1 strain (AID 173);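 further: 0% = growth of vehicle-only control cultures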; conditions: S. cerevisiae sgs1 mutant, active compounds read high
Method in brief: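 Relative growth inhibition, referenced to vehicle, was determined in a yeast strain with a defined alteration affecting DNA damage repair or cell cycle control after compound exposure.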

[15] = NCI Yeast Anticancer Drug Screen. Data for the mlh1 rad18 strain (AID 175); conditions: S. cerevisiae mlh1 rad18 strain growth inhibition, active compounds read high
Method in brief: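 In this whole-cell yeast screen, a strain with altered DNA damage repair is challenged with compound, and its growth is measured against matched vehicle-treated controls.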

[16] = NCI Yeast Anticancer Drug Screen. Data for the rad18 strain (AID 177); conditions: S. cerevisiae rad18 mutant growth inhibition, active compounds read high
Method in brief: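 Screen uses a yeast strain with a defined lesion in DNA damage repair; compound effect is read as loss of growth compared to untreated vehicle cultures.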

[17] = at 5.0 µM (retest, dose inferred, filed as 0.5)
[18] = at 50.0 µM (retest, dose inferred, filed as 5.0)

Measured: growth inhibition

O=NC1c2cccc3cccc(c23)C1N=O (stereo not drawn)
inactive: [1]; at 1.2 µM 14% | [1]; at 3.7 µM 33% | [2]; at 1.2 µM 3% | [2]; at 3.7 µM 3% | [2]; at 11.0 µM 20% | [2]; at 33.0 µM 38% | [2]; at 100.0 µM 69% | [3]; at 1.2 µM 11% | [3]; at 3.7 µM 41% | [4]; at 1.2 µM 4% | [4]; at 3.7 µM 12% | [4]; at 11.0 µM 47% | [5]; at 1.2 µM 19% | [5]; at 3.7 µM 49% | [5]; [17] 17% | [6]; at 1.2 µM -2% | [6]; at 3.7 µM 0% | [6]; [17] 13% | [6]; at 11.0 µM -1% | [6]; at 33.0 µM 31% | [6]; at 100.0 µM 45% | [7]; at 1.2 µM 4% | [7]; at 3.7 µM 25% | [7]; at 11.0 µM 40% | [8]; [17] 30% | [9]; at 1.2 µM 4% | [9]; at 3.7 µM 8% | [9]; at 11.0 µM 24% | [9]; at 33.0 µM 43% | [9]; at 100.0 µM 54% | [10]; [17] 6% | [11]; at 1.2 µM -10% | [11]; at 3.7 µM -20% | [11]; [17] -3% | [11]; at 11.0 µM 16% | [11]; at 33.0 µM 27% | [11]; at 100.0 µM 44% | [12]; at 1.2 µM 2% | [12]; at 3.7 µM 9% | [12]; at 11.0 µM 36% | [13]; at 1.2 µM 2% | [13]; at 3.7 µM 13% | [13]; at 11.0 µM 40% | [14]; at 1.2 µM 7% | [14]; at 3.7 µM 23% | [14]; at 11.0 µM 58% | [15]; [17] 48% | [16]; at 1.2 µM 22%
active: [1]; at 11.0 µM 75% | [1]; at 33.0 µM 90% | [1]; at 100.0 µM 94% | [3]; at 11.0 µM 81% | [3]; at 33.0 µM 92% | [3]; at 100.0 µM 93% | [4]; at 33.0 µM 86% | [4]; at 100.0 µM 94% | [5]; at 11.0 µM 84% | [5]; at 33.0 µM 93% | [5]; [18] 96% | [5]; at 50.0 µM 97% | [5]; at 100.0 µM 94% | [6]; [18] 94% | [6]; at 50.0 µM 94.3% | [7]; at 33.0 µM 92% | [7]; at 100.0 µM 97% | [8]; [18] 97% | [8]; at 50.0 µM 97.3% | [10]; [18] 92% | [10]; at 50.0 µM 80.5% | [11]; [18] 95% | [11]; at 50.0 µM 89% | [12]; at 33.0 µM 77% | [12]; at 100.0 µM 94% | [13]; at 33.0 µM 88% | [13]; at 100.0 µM 94% | [14]; at 33.0 µM 89% | [14]; at 100.0 µM 95% | [15]; [18] 98% | [15]; at 50.0 µM 97.3% | [16]; at 3.7 µM 70% | [16]; at 11.0 µM 94% | [16]; at 33.0 µM 95% | [16]; at 100.0 µM 95%
